{"source": "paper PMC5540273", "about": "(PLoS ONE, 2017);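 also: KINOMEscan kinase panel screen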", "details_in_all_cases": "concentration: 1 μM, replicates: in singlicate; n = 1", "key": {"CDK4-cyclinD1": {"tested_on": "CDK4-cyclinD1"}, "CDK4-cyclinD3": {"tested_on": "CDK4-cyclinD3"}, "CDK4": {"tested_on": "CDK4"}, "CDK5": {"tested_on": "CDK5"}, "CDK7": {"tested_on": "CDK7"}, "CDK8": {"tested_on": "CDK8"}, "CDK9": {"tested_on": "CDK9"}, "CDKL1": {"tested_on": "CDKL1"}, "CDKL2": {"tested_on": "CDKL2"}, "CDKL3": {"tested_on": "CDKL3"}, "CDKL5": {"tested_on": "CDKL5"}, "CHEK1": {"tested_on": "CHEK1"}, "CHEK2": {"tested_on": "CHEK2"}, "CIT": {"tested_on": "CIT"}, "CLK1": {"tested_on": "CLK1"}, "CLK2": {"tested_on": "CLK2"}, "CLK3": {"tested_on": "CLK3"}, "CLK4": {"tested_on": "CLK4"}, "CSF1R-autoinhibited": {"tested_on": "CSF1R-autoinhibited"}, "CSF1R": {"tested_on": "CSF1R"}}}
{"smiles": "CNCc1ccc2nc(NC(=O)c3ccc(C(C)(C)C)cc3)cn2c1", "values": [{"measurement": "%Inh", "setting": "CDK4-cyclinD1", "value": 14, "unit": "%"}, {"measurement": "%Inh", "setting": "CDK4-cyclinD3", "value": 0, "unit": "%"}, {"measurement": "%Inh", "setting": "CDK4", "value": 3, "unit": "%"}, {"measurement": "%Inh", "setting": "CDK5", "value": 0, "unit": "%"}, {"measurement": "%Inh", "setting": "CDK7", "value": 8, "unit": "%"}, {"measurement": "%Inh", "setting": "CDK8", "value": 1, "unit": "%"}, {"measurement": "%Inh", "setting": "CDK9", "value": 3, "unit": "%"}, {"measurement": "%Inh", "setting": "CDKL1", "value": 0, "unit": "%"}, {"measurement": "%Inh", "setting": "CDKL2", "value": 0, "unit": "%"}, {"measurement": "%Inh", "setting": "CDKL3", "value": 0, "unit": "%"}, {"measurement": "%Inh", "setting": "CDKL5", "value": 23, "unit": "%"}, {"measurement": "%Inh", "setting": "CHEK1", "value": 5, "unit": "%"}, {"measurement": "%Inh", "setting": "CHEK2", "value": 0, "unit": "%"}, {"measurement": "%Inh", "setting": "CIT", "value": 0, "unit": "%"}, {"measurement": "%Inh", "setting": "CLK1", "value": 87, "unit": "%"}, {"measurement": "%Inh", "setting": "CLK2", "value": 22, "unit": "%"}, {"measurement": "%Inh", "setting": "CLK3", "value": 0, "unit": "%"}, {"measurement": "%Inh", "setting": "CLK4", "value": 3, "unit": "%"}, {"measurement": "%Inh", "setting": "CSF1R-autoinhibited", "value": 2, "unit": "%"}, {"measurement": "%Inh", "setting": "CSF1R", "value": 42, "unit": "%"}]}
{"smiles": "COC(=O)C(Cc1ccccc1)NC(=O)NC1CCN(c2ccnc(Nc3ccc(F)cc3)n2)C1", "note": "(stereo not drawn) [GSK1379714]", "values": [{"measurement": "%Inh", "setting": "CDK4-cyclinD1", "value": 29, "unit": "%"}, {"measurement": "%Inh", "setting": "CDK4-cyclinD3", "value": 0, "unit": "%"}, {"measurement": "%Inh", "setting": "CDK4", "value": 5, "unit": "%"}, {"measurement": "%Inh", "setting": "CDK5", "value": 0, "unit": "%"}, {"measurement": "%Inh", "setting": "CDK7", "value": 0, "unit": "%"}, {"measurement": "%Inh", "setting": "CDK8", "value": 48, "unit": "%"}, {"measurement": "%Inh", "setting": "CDK9", "value": 0, "unit": "%"}, {"measurement": "%Inh", "setting": "CDKL1", "value": 8, "unit": "%"}, {"measurement": "%Inh", "setting": "CDKL2", "value": 9, "unit": "%"}, {"measurement": "%Inh", "setting": "CDKL3", "value": 0, "unit": "%"}, {"measurement": "%Inh", "setting": "CDKL5", "value": 1, "unit": "%"}, {"measurement": "%Inh", "setting": "CHEK1", "value": 86, "unit": "%"}, {"measurement": "%Inh", "setting": "CHEK2", "value": 14, "unit": "%"}, {"measurement": "%Inh", "setting": "CIT", "value": 6, "unit": "%"}, {"measurement": "%Inh", "setting": "CLK1", "value": 5, "unit": "%"}, {"measurement": "%Inh", "setting": "CLK2", "value": 0, "unit": "%"}, {"measurement": "%Inh", "setting": "CLK3", "value": 0, "unit": "%"}, {"measurement": "%Inh", "setting": "CLK4", "value": 13, "unit": "%"}, {"measurement": "%Inh", "setting": "CSF1R-autoinhibited", "value": 35, "unit": "%"}, {"measurement": "%Inh", "setting": "CSF1R", "value": 1, "unit": "%"}]}
{"smiles": "COc1ccc(Nc2nccc(NCCNC(=O)Nc3cc(C)ccc3C)n2)cc1", "note": "[GSK1379899]", "values": [{"measurement": "%Inh", "setting": "CDK4-cyclinD1", "value": 0, "unit": "%"}, {"measurement": "%Inh", "setting": "CDK4-cyclinD3", "value": 0, "unit": "%"}, {"measurement": "%Inh", "setting": "CDK4", "value": 3, "unit": "%"}, {"measurement": "%Inh", "setting": "CDK5", "value": 0, "unit": "%"}, {"measurement": "%Inh", "setting": "CDK7", "value": 0, "unit": "%"}, {"measurement": "%Inh", "setting": "CDK8", "value": 13, "unit": "%"}, {"measurement": "%Inh", "setting": "CDK9", "value": 0, "unit": "%"}, {"measurement": "%Inh", "setting": "CDKL1", "value": 0, "unit": "%"}, {"measurement": "%Inh", "setting": "CDKL2", "value": 21, "unit": "%"}, {"measurement": "%Inh", "setting": "CDKL3", "value": 0, "unit": "%"}, {"measurement": "%Inh", "setting": "CDKL5", "value": 5, "unit": "%"}, {"measurement": "%Inh", "setting": "CHEK1", "value": 5, "unit": "%"}, {"measurement": "%Inh", "setting": "CHEK2", "value": 86, "unit": "%"}, {"measurement": "%Inh", "setting": "CIT", "value": 7, "unit": "%"}, {"measurement": "%Inh", "setting": "CLK1", "value": 23, "unit": "%"}, {"measurement": "%Inh", "setting": "CLK2", "value": 0, "unit": "%"}, {"measurement": "%Inh", "setting": "CLK3", "value": 6, "unit": "%"}, {"measurement": "%Inh", "setting": "CLK4", "value": 57, "unit": "%"}, {"measurement": "%Inh", "setting": "CSF1R-autoinhibited", "value": 0, "unit": "%"}, {"measurement": "%Inh", "setting": "CSF1R", "value": 0, "unit": "%"}]}
